Among the data in publication PMC8384837, “Expanding the binding specificity for RNA recognition by a PUF domain” are binding signal values, retold here.

Assay in all cases: yeast three-hybrid, YBZ-1, SC-Leu-His + 0.5 mM 3-AT, 4 days
Common to all, as to settings: tags: N-Gal4 AD-HA kept; label: inside an RPR1-promoter hybrid RNA with tandem MS2 sites; ssRNA

The target in one assay is PUM1 PUF domain R5-GVD (Homo sapiens, UniProt Q14671 828-1176, C1007G;R1008V;Q1011D). The procedure, abridged:
(§1)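 Matching RNA elements and Pumilio-1 PUF domain libraries, randomized at the three base-contacting residues of every repeat, were co-expressed from a centromeric plasmid in strain YBZ-1 (LexA–MS2 coat fusion, HIS3 reporter). The repeat regions were PCR-amplified and Illumina-sequenced from cells grown four days on SC-Leu (input) or SC-Leu-His + 0.5 mM 3-AT (selection). The interaction score is the log change in variant frequency from input to selection. It is computed in log2, with a pseudocount of 1 for absent variants.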

A further assay concerns the target PUM1 PUF domain R7-GVD (Homo sapiens, UniProt Q14671 828-1176, S1079G;N1080V;E1083D). The method in brief: as §1
In the next assay the target is PUM1 PUF domain R7-RPI (Homo sapiens, UniProt Q14671 828-1176, S1079R;N1080P;E1083I). The method in brief: as §1
The target of a further assay is PUM1 PUF domain R4-SRR (Homo sapiens, UniProt Q14671 828-1176, N971S;H972R;Q975R). The procedure, abridged:
as §1

The target in a further assay is PUM1 PUF domain R4-ARA (Homo sapiens, UniProt Q14671 828-1176, N971A;H972R;Q975A). The method in brief: as §1
For another assay, the target named is T1, PUM1 PUF domain R6-QWG (Homo sapiens, UniProt Q14671 828-1176, N1043Q;Y1044W;Q1047G).
T1 sequence: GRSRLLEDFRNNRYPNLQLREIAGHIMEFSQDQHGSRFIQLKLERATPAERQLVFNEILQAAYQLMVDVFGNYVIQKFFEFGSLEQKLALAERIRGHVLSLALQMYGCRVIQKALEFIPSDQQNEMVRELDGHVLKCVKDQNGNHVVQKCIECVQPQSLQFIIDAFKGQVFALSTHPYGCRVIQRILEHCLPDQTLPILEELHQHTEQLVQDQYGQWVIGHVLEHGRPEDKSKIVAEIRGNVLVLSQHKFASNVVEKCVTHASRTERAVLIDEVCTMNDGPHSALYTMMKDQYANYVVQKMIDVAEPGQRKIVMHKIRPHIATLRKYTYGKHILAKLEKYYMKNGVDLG
The method in brief: as §1

The target of a further assay is T2, PUM1 PUF domain R6-TYR (Homo sapiens, UniProt Q14671 828-1176, N1043T;Q1047R).
T2 sequence: T1 sequence with Q216T, W217Y, G220R
The method in brief: as §1

The next assay concerns the target PUM1 PUF domain R3-RPA (Homo sapiens, UniProt Q14671 828-1176, C935R;R936P;Q939A). The method in brief: as §1
The target in the next assay is PUM1 PUF domain R4-TRT (Homo sapiens, UniProt Q14671 828-1176, N971T;H972R;Q975T). The procedure, abridged:
as §1

Another assay has as its target PUM1 PUF domain R3-AFG (Homo sapiens, UniProt Q14671 828-1176, C935A;R936F;Q939G). The method in brief:
as §1

The next assay has as its target PUM1 PUF domain R5-CSR (Homo sapiens, UniProt Q14671 828-1176, R1008S;Q1011R). The procedure, abridged:
as §1

The target of the next assay is PUM1 PUF domain R8-PRR (Homo sapiens, UniProt Q14671 828-1176, N1122P;Y1123R;Q1126R). The procedure, abridged: as §1
A further assay has as its target PUM1 PUF domain R1-RWQ (Homo sapiens, UniProt Q14671 828-1176, S863R;R864W). The method in brief:
as §1

The next assay concerns the target PUM1 PUF domain R1-KKR (Homo sapiens, UniProt Q14671 828-1176, S863K;R864K;Q867R). The procedure, abridged:
as §1

Residue numbers refer to the chain shown, from its start.

With “GGCUAGAACUAGUGGAUCCCCCGGCGCCCGGCGGCUCGAGCCCGGGUAAGUGUGAAUAGUCUGCAUGCCGCCGGGCGCCAUGCCUGCAGGUCGACUCUAGAAAACAUG”, in the assay with PUM1 PUF domain R5-GVD, the binding signal is 5.11 log2 enrichment (interaction score).

On to “GGCUAGAACUAGUGGAUCCCCCGGCGCCCGGCGGCUCGAGCCCGGGUAAGUUUAAAUAGUCUGCAUGCCGCCGGGCGCCAUGCCUGCAGGUCGACUCUAGAAAACAUG”, for which the binding signal is 2.75 log2 enrichment (interaction score) with PUM1 PUF domain R7-GVD and 2.52 log2 enrichment (interaction score) with PUM1 PUF domain R7-RPI.

As to “GGCUAGAACUAGUGGAUCCCCCGGCGCCCGGCGGCUCGAGCCCGGGUAAGUGUACAUAGUCUGCAUGCCGCCGGGCGCCAUGCCUGCAGGUCGACUCUAGAAAACAUG”, the binding signal is 4.09 log2 enrichment (interaction score) in the assay with PUM1 PUF domain R4-SRR and 2.79 log2 enrichment (interaction score) in the assay with PUM1 PUF domain R4-ARA.

“GGCUAGAACUAGUGGAUCCCCCGGCGCCCGGCGGCUCGAGCCCGGGUAAGUGUAAAUAGUCUGCAUGCCGCCGGGCGCCAUGCCUGCAGGUCGACUCUAGAAAACAUG”: the binding signal in the assay with PUM1 PUF domain R6-QWG is 5.49 log2 enrichment (interaction score); with PUM1 PUF domain R6-TYR, 5.51 log2 enrichment (interaction score); with PUM1 PUF domain R3-RPA, 0.97 log2 enrichment (interaction score); with PUM1 PUF domain R4-TRT, 2.59 log2 enrichment (interaction score); with PUM1 PUF domain R3-AFG, 3.62 log2 enrichment (interaction score); in the assay with PUM1 PUF domain R4-ARA it was 3.7 log2 enrichment (interaction score). In addition, the binding signal is 1.42 log2 enrichment (interaction score) with PUM1 PUF domain R5-CSR and 3.57 log2 enrichment (interaction score) with PUM1 PUF domain R8-PRR.

Consider “GGCUAGAACUAGUGGAUCCCCCGGCGCCCGGCGGCUCGAGCCCGGGUAAGUGUAUAUAGUCUGCAUGCCGCCGGGCGCCAUGCCUGCAGGUCGACUCUAGAAAACAUG”, for which, in the assay with PUM1 PUF domain R4-ARA, the binding signal was 1.69 log2 enrichment (interaction score).

On to “GGCUAGAACUAGUGGAUCCCCCGGCGCCCGGCGGCUCGAGCCCGGGUAAGUGUAAUUAGUCUGCAUGCCGCCGGGCGCCAUGCCUGCAGGUCGACUCUAGAAAACAUG”, for which the binding signal with PUM1 PUF domain R3-RPA was 3.99 log2 enrichment (interaction score); with PUM1 PUF domain R3-AFG, 1.51 log2 enrichment (interaction score).

“GGCUAGAACUAGUGGAUCCCCCGGCGCCCGGCGGCUCGAGCCCGGGUAAGUGUAAAUGGUCUGCAUGCCGCCGGGCGCCAUGCCUGCAGGUCGACUCUAGAAAACAUG”: in the assay with PUM1 PUF domain R1-RWQ, the binding signal was 2.2 log2 enrichment (interaction score).

As to “GGCUAGAACUAGUGGAUCCCCCGGCGCCCGGCGGCUCGAGCCCGGGUAAGUGUAAAUUGUCUGCAUGCCGCCGGGCGCCAUGCCUGCAGGUCGACUCUAGAAAACAUG”, the results for the binding signal with PUM1 PUF domain R1-KKR and in the assay with PUM1 PUF domain R1-RWQ were 7.39 log2 enrichment (interaction score) and 7.23 log2 enrichment (interaction score), respectively.
